This is a sample that favours compounds with a hit; in the whole collection about 2.9% have one here.
MEKK2 mut-MEK5: MEK5 binding signal on mutant MEKK2 PB1, primary screen, biochemical, multiplex bead flow cytometry, Alexa488-MEK5. Alexa488-MEK5 binding to MEKK2 mutant. percent response, % at 10 µM. actives 0.35% (n = 290,000). AID 1530, 2009; in the data active = percent response above about 24%, passing the limit was not always enough
MEKK3 PB1 HTS: modulators of MEKK3-MEK5 PB1 binding, primary screen, biochemical, wildtype MEKK3, multiplex bead flow cytometry, Alexa488-MEK5; Mitogen-activated protein kinase kinase kinase 3 (Homo sapiens), Q99759; bead-based flow cytometry, Alexa488-MEK5 binding to MEKK3; actives lie on both sides; 0 = blocked by unlabeled MEK5, 100 = vehicle; binding response (% of control), % at 10 µM; actives 1.4% (n = 290,000);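 active = binding response more than 3 SD above or below the average of its plate-row segment, actives on both sides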;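 note: Alexa488 bead fluorescence after subtracting the streptavidin-only scavenger bead signal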
Target sequence (Q99759 whole entry, looked up): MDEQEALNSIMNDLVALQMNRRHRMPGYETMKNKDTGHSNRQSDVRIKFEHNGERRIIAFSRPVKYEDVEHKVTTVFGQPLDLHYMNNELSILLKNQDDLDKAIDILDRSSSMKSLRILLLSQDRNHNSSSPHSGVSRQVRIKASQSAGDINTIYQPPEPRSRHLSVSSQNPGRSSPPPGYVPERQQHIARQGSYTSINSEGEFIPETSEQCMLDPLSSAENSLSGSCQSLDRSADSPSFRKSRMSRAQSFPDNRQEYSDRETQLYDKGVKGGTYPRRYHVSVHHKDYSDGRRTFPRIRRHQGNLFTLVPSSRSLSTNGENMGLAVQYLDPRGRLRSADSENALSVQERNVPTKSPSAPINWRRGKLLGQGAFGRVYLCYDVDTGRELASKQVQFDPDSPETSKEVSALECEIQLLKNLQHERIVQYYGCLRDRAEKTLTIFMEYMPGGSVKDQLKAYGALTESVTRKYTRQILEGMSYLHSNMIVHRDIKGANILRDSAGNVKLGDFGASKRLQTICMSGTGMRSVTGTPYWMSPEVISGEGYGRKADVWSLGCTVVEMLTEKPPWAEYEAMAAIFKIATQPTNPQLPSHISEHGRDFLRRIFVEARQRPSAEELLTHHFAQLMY
GRK2 aptamer HTS: compounds blocking aptamer binding on GRK2 – biochemical, human GRK2, bead flow cytometry, HTS, primary screen; Beta-adrenergic receptor kinase 1 (Homo sapiens), P25098; actives 0.59% (n = 330,000); inhibition of aptamer binding, % at 10 µM; FAM-aptamer displacement from GRK2;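 active = inhibition of aptamer binding above 40%, roughly 3 SD of noise, on plates passing a quality check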;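 note: median bead fluorescence of bound FAM aptamer so fluorescent compounds give negative values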
MEKK2wt PB1 HTS: modulators of MEK5 binding to wildtype MEKK2, primary screen, biochemical, multiplex bead flow cytometry, Alexa488-MEK5; actives 1.1% (n = 290,000); binding response (% of control), % at 10 µM; Mitogen-activated protein kinase kinase kinase 2 (Homo sapiens), Q9Y2U5; Alexa488-MEK5 binding to MEKK2 WT; actives lie on both sides; in the data active = binding response below about 67% or above about 130%
B2AR ag: beta2AR agonists driving receptor internalization, primary screen, cell-based, FAP fluorogen, flow cytometry | Beta-2 adrenergic receptor (Homo sapiens), P07550 | Am2.2-beta2AR cells | response, % (concentration not given with the values) | actives 0.43% (n = 340,000) | AID 504454, 2011;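 active = response above a set limit, near 3 SD of response in nonfluorescent compounds, cut at about 42% in these data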
MEKK2wt confirm: modulators of MEK5 binding to wildtype MEKK2, confirmation, biochemical, single concentration, multiplex bead flow cytometry; shares compounds with MEKK3 PB1 HTS; Alexa488-MEK5 binding to MEKK2 WT; actives lie on both sides; binding response (% of control), % at 10 µM; actives 2.4% (n = 5,900); AID 1892, 2009; in the data active = binding response below about 16% or above about 210%; inactive = in between
MEKK2mut-MEK5: mutant MEKK2 PB1-MEK5 binding signal retest – biochemical, single concentration, multiplex bead flow cytometry, confirmation. percent response, % at 10 µM. shares compounds with MEKK3 PB1 HTS. Alexa488-MEK5 binding to MEKK2 mutant. AID 1893, 2009. actives 2% (n = 5,900); in the data active = percent response mostly above about 71%, no sharp cut-off; inactive = mostly below about 38%;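 note: higher means compound restores mutant binding toward wildtype level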
MEKK3-MEK5 inh: MEKK3 wild-type PB1 binding to MEK5, inhibitors, confirmation, biochemical, bead multiplex flow cytometry, single concentration, wildtype; Alexa488-MEK5 binding to MEKK3; active compounds read low; actives 1.8% (n = 5,900); binding response (% of control), % at 10 µM; shares compounds with MEKK3 PB1 HTS;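 active = binding response below 72% of control, or above a set upper limit, though filed actives all read lower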;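 note: lower values mean stronger disruption of MEK5 binding to MEKK3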
Each line names hits and unclear results; the compound was inactive in the other large screens (follow-up assays come after a bar, where shown); [ ] = another dose, or the depositor's remark.

CCN(CC(=O)Nc1c(F)cccc1F)C(=O)CNC(=O)c1ccc2ccccc2c1	none (no result: MEKK2 mut-MEK5, MEKK3 PB1 HTS, MEKK2wt PB1 HTS)
CCn1cc(C=C2C(=O)c3ccccc3C2=O)c2ccccc21	MEKK2wt PB1 HTS 33.0[inhibitor] (no result: GRK2 aptamer HTS) | MEKK2wt confirm inactive | MEKK2mut-MEK5 inactive | MEKK3-MEK5 inh inactive
Cc1ccc(C)c(C(=O)COC(=O)Cn2c(C)csc2=O)c1	none
COc1ccc([N+](=O)[O-])cc1NC1C2CC3CC(C2)CC1C3 (configuration not stated)	none
COC(=O)C1=C(C)NC(C)=C(C(=O)OC)C1C(=O)OCC(=O)N1CCCCC1C (configuration not stated)	none (no result: MEKK2 mut-MEK5, MEKK3 PB1 HTS, GRK2 aptamer HTS, MEKK2wt PB1 HTS)
COc1ccc(/C=N/NC(=O)c2[nH]c3ccc(Br)cc3c2-c2ccccc2)cc1	MEKK3 PB1 HTS 147.0 | MEKK2wt confirm inactive | MEKK2mut-MEK5 inactive | MEKK3-MEK5 inh inactive
Cc1ccc(-c2nc3ccccc3n3nnnc23)cc1	MEKK3 PB1 HTS 82.0[inhibitor] (no result: GRK2 aptamer HTS) | MEKK2wt confirm inactive | MEKK2mut-MEK5 inactive | MEKK3-MEK5 inh inactive
CCN1CCN(c2cc(C)c3cc(NC(=O)CCC(=O)N4CCN(c5ccccc5OC)CC4)ccc3n2)CC1	none
COC/C=C/C1=CC2=CC(=O)C(C)(OC(=O)c3cnc4ccccc4n3)C(=O)C2=CN1C1CCCC1 (configuration not stated)	none (no result: B2AR ag)
CC1(c2cccc(Br)c2)NC(=O)N(CC(=O)N2CCc3ccccc32)C1=O (configuration not stated)	none (no result: MEKK2 mut-MEK5, MEKK3 PB1 HTS, MEKK2wt PB1 HTS)
CN(C)c1ccc([C@@H]2[C@@H]([N+](=O)[O-])[C@H]3C=Cc4ccccc4N3[C@H]2C(=O)c2ccc(Cl)cc2)cc1	MEKK2wt PB1 HTS 1.0[inhibitor] | MEKK2wt confirm inactive | MEKK2mut-MEK5 inactive | MEKK3-MEK5 inh inactive
Cc1ccc(-c2c[n+](CC(=O)Nc3nc(-c4ccc(F)cc4)cs3)c3n2CCC3)cc1	MEKK2 mut-MEK5 76, MEKK2wt PB1 HTS 226 | MEKK2wt confirm inactive | MEKK2mut-MEK5 76 | MEKK3-MEK5 inh inactive
C[C@@H](CN1C2=NC[C@H](Cc3ccccc3)N2C[C@H]1Cc1ccc(O)cc1)NC(=O)CCC1CCCCC1	MEKK2wt PB1 HTS 146.0 | MEKK2wt confirm inactive | MEKK2mut-MEK5 inactive | MEKK3-MEK5 inh inactive
COc1ccc(N2CCN(S(=O)(=O)c3ccc4oc(=O)ccc4c3)CC2)cc1	none
C(=C\c1nc(-c2cccnc2)no1)/c1ccccc1	MEKK3 PB1 HTS 3.0[inhibitor], MEKK2wt PB1 HTS 6.0[inhibitor] | MEKK2wt confirm inactive | MEKK2mut-MEK5 inactive | MEKK3-MEK5 inh inactive
CCOC(=O)CNc1nc(Cl)nc(Nc2ccc(Cl)cc2)n1	none
Cc1ccc(/C(=N/Nc2nc3ccccc3s2)C2=C(O)c3ccccc3C2=O)cc1	none
O=C1[C@H](Oc2ccccc2)[C@@H](c2ccccc2)N1c1ccncc1	none (no result: MEKK2 mut-MEK5, MEKK3 PB1 HTS, MEKK2wt PB1 HTS)
O=C(NCCCN1CCCC1)c1cc2c(Cl)nc3ccccc3c2s1	MEKK2wt PB1 HTS 142.0 | MEKK2wt confirm inactive | MEKK2mut-MEK5 inactive | MEKK3-MEK5 inh inactive
Cc1cc(N/N=C/c2ccccc2)nc(NCc2ccccc2)n1	MEKK2wt PB1 HTS 175.0 | MEKK2wt confirm inactive | MEKK2mut-MEK5 inactive | MEKK3-MEK5 inh inactive
CCOc1cccc(C(=O)Nc2ccc3c(c2)OCCO3)c1	MEKK3 PB1 HTS 26[inhibitor], MEKK2wt PB1 HTS 38[inhibitor] | MEKK2wt confirm inactive | MEKK2mut-MEK5 inactive | MEKK3-MEK5 inh inactive
Cc1ccc(C)c(NC(=O)CN(C)C(=O)c2ccccc2OCc2c(C)noc2C)c1	none (no result: MEKK2 mut-MEK5, MEKK3 PB1 HTS, MEKK2wt PB1 HTS)
O=C(NCCN1CCOCC1)C(=O)NCC1OCCN1S(=O)(=O)c1ccccc1 (configuration not stated)	none
O=C(NCCCN1CCCCCC1)c1ccc2c(Cl)c3c(nc2c1)CCCC3	MEKK2wt PB1 HTS 160.0 | MEKK2wt confirm inactive | MEKK2mut-MEK5 inactive | MEKK3-MEK5 inh inactive
COC(=O)CC(NS(=O)(=O)c1cccs1)c1ccccc1Cl (configuration not stated)	none
CCCn1c(-c2cccc([N+](=O)[O-])c2)nc2c1c(=O)[nH]c(=O)n2Cc1ccccc1	MEKK3 PB1 HTS 70[inhibitor] | MEKK2wt confirm inactive | MEKK2mut-MEK5 inactive | MEKK3-MEK5 inh inactive
O=C(CSc1ccc(S(=O)(=O)N2CCCC2)cn1)Nc1ccc([N+](=O)[O-])cc1C(F)(F)F	none (no result: MEKK2 mut-MEK5, MEKK3 PB1 HTS, GRK2 aptamer HTS, MEKK2wt PB1 HTS)
COc1ccc(N=Nc2cc(OC)c(N)cc2OC)cc1	none (no result: MEKK2 mut-MEK5, MEKK3 PB1 HTS, GRK2 aptamer HTS, MEKK2wt PB1 HTS)
CCc1ccc2c(c1)C(c1ccc(N3CCOCC3)cc1)=NNC(c1ccncc1)=N2	MEKK3 PB1 HTS 148 | MEKK2wt confirm inactive | MEKK2mut-MEK5 inactive | MEKK3-MEK5 inh inactive
CC(=O)CSc1nnc(-c2ccco2)n1-c1ccccc1	none
CC1(C)CCC23CC[C@]4(C)C(OC2=O)(C3C1)[C@H]1O[C@H]1C1[C@@]2(C)CC[C@@H](O)C(C)(C)C2CC[C@]14C (some centres not stated)	none (no result: GRK2 aptamer HTS, B2AR ag)
COc1ccc2nc(C)cc(Nc3ccccc3O)c2c1	none
O=C(NC(=S)NNC(=O)c1cnccn1)c1ccc(Cl)cc1	MEKK3 PB1 HTS 2.0[inhibitor], MEKK2wt PB1 HTS -10[inhibitor] | MEKK2wt confirm inactive | MEKK2mut-MEK5 inactive | MEKK3-MEK5 inh inactive

Source: PubChem
